In PubChem BioAssay (Tox21):
Values without a mark were called inactive. Inconclusive results are not listed. Where a call stands in place of a potency, no number is given. Calls of active or inactive are those of the source. Unless noted, calls follow the shape of the dose curve; as a rule, active = well fitted curve in the direction sought with a large enough effect in the repeat runs; inconclusive = weak or mixed curves; inactive = no such curve, though single readings can be large; an effect the other way counts as inactive or inconclusive.

Legend:
[1] = qHTS assay to test for compound auto fluorescence at 590 nm (red) in HepG2 cells (AID 720674)
In short: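 HepG2 cells, 2,000 per well in MEM with 10% FBS, attached overnight at 37 C, then got 23 nL compound or DMSO. After 1 hr at 37 C, 5% CO2, red fluorescence was read at 540/590 nm against Rose Bengal sodium as reference.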

[2] = qHTS assay to test for compound auto fluorescence at 535 nm (green) in HepG2 cells (AID 720675)
[3] = qHTS assay to test for compound auto fluorescence at 460 nm (blue) in HEK293 cells (AID 720678)
In short: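 Measured: blue fluorescence (Ex 405/Em 460 nm) of compound-treated HEK293 cells, incubated overnight at 37C with 5% CO2 and scaled to triamterene equivalents.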

[4] = qHTS assay to test for compound auto fluorescence at 590 nm (red) in HEK293 cells (AID 720679)
In short: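 Using HEK293 cells at 2,000 per well, the screen added 23 nL of each compound after cell attachment and incubated overnight (37C, 5% CO2). The plate reader then captured red-label fluorescence, Ex/Em 540/590nm.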

[5] = qHTS assay to test for compound auto fluorescence at 535 nm (green) in HEK293 cells (AID 720680)
[6] = qHTS assay to test for compound auto fluorescence at 460 nm (blue) in HEK293 cell free culture (AID 720681)
In short: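 Compounds were added to cell-free DMEM with 10% FBS and fluorescence read directly. The blue channel used 405 nm excitation and 460 nm emission, with triamterene as the reference fluorophore.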

[7] = qHTS assay to test for compound auto fluorescence at 535 nm (green) in HEK293 cell free culture (AID 720682)
In short: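 Using fluorescein as calibrant, autofluorescence was quantified at 485/535 nm in cell-free DMEM containing 10% FBS after pintool addition of compound or vehicle.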

[8] = qHTS assay to test for compound auto fluorescence at 590 nm (red) in HepG2 cell free culture (AID 720684)
In short: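 Compounds are added to culture medium (MEM, 10% FBS) lacking cells, then fluorescence is read at excitation 540 nm, emission 590 nm, with Rose Bengal sodium as the equivalency standard.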

[9] = qHTS assay to test for compound auto fluorescence at 460 nm (blue) in HepG2 cell free culture (AID 720685)
In short: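 Compound (23 nL) or DMSO pinned into cell-free MEM with 10% FBS; blue fluorescence read at 405/460 nm excitation/emission, expressed as auto-fluorescence equivalency to triamterene.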

[10] = qHTS assay to test for compound auto fluorescence at 460 nm (blue) in HepG2 cells (AID 720687)
In short: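 HepG2 cells in MEM with 10% FBS, attached overnight at 37 C, were exposed to compound or DMSO for 1 hr at 37 C, 5% CO2. Blue fluorescence was read at 405/460 nm, with triamterene as reference fluorophore.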

[11] = qHTS assay to identify small molecule antagonists of the thyroid receptor (TR) signaling pathway (AID 743065); also: series mostly up to about 70 µM; nearly all actives have a fitted effect of over 55% in size
In short: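 GH3.TRE-Luc rat pituitary cells (two TREs driving luciferase) were dosed with compound, then stimulated with 1 nM T3 (final) for 23.5 h at 37 C. ONE-Glo luminescence was the read-out, with CellTiter-Fluor fluorescence as the cytotoxicity counter-screen.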

Aromatase (Homo sapiens) = Aromatase (Homo sapiens) (UniProt P11511); experiment: qHTS assay to identify aromatase inhibitors (AID 743083); also: series mostly up to about 70 µM; nearly all actives have a fitted effect of over 55% in size
Sequence of Aromatase (Homo sapiens) (P11511 whole entry, looked up): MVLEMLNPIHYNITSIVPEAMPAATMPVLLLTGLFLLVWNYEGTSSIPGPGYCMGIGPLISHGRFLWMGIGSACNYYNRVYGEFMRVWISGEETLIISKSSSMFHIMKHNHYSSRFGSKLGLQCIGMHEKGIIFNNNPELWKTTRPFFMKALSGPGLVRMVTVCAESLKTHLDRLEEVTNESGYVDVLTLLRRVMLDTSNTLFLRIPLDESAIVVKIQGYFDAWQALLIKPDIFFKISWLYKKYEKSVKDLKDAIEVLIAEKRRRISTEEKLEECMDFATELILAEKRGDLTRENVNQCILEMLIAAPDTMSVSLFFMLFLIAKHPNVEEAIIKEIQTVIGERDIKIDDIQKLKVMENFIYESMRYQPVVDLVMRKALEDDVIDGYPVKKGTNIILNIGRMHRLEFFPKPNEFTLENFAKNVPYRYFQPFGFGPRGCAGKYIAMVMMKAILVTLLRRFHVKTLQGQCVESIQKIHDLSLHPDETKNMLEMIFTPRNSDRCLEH

[12] = target: Aryl hydrocarbon receptor (Homo sapiens) (UniProt P35869); experiment: qHTS assay to identify small molecule that activate the aryl hydrocarbon receptor (AhR) signaling pathway (AID 743085);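 also: HG2L7.5c1 human HepG2 liver cells with stably integrated DRE-driven firefly reporter; series mostly up to about 70 µM; nearly all actives have a fitted effect of over 15% in size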
Sequence of Aryl hydrocarbon receptor (Homo sapiens) (P35869 whole entry, looked up): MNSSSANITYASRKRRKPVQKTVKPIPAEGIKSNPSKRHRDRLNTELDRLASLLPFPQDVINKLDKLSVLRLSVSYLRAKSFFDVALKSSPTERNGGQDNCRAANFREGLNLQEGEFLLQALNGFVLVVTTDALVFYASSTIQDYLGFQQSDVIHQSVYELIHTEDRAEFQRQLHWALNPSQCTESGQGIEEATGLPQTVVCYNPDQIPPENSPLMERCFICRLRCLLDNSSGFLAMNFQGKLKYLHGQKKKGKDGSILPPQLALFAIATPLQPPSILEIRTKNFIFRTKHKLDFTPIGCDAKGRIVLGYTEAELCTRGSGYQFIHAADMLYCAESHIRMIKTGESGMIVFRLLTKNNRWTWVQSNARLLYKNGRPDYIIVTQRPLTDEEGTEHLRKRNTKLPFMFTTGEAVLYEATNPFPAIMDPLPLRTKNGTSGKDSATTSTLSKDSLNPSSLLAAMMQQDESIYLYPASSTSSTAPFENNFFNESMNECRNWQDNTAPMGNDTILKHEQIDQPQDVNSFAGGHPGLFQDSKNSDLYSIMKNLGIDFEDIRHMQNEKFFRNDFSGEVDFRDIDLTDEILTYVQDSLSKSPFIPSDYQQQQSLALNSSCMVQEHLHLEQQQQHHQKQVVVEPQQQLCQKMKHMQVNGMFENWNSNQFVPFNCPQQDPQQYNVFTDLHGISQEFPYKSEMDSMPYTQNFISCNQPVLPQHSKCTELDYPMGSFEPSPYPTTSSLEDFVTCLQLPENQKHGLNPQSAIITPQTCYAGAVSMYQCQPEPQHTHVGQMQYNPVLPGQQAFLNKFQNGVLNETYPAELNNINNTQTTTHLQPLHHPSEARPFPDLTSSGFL
In short: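 Measured in HG2L7.5c1 cells: CellTiter-Fluor signal (30 min incubation, 37C) for viability, then luciferase luminescence (30 min, room temperature). Compound contact time was 24 h at 37C, following a 5 h pre-incubation.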

[13] = target: Luciferin 4-monooxygenase (Photinus pyralis) (UniProt P08659); experiment: qHTS assay to identify small molecule inhibitors of firefly luciferase (AID 1224835); also: series mostly up to about 120 µM; nearly all actives have a fitted effect of over 25% in size
Sequence of Luciferin 4-monooxygenase (Photinus pyralis) (P08659 whole entry, looked up): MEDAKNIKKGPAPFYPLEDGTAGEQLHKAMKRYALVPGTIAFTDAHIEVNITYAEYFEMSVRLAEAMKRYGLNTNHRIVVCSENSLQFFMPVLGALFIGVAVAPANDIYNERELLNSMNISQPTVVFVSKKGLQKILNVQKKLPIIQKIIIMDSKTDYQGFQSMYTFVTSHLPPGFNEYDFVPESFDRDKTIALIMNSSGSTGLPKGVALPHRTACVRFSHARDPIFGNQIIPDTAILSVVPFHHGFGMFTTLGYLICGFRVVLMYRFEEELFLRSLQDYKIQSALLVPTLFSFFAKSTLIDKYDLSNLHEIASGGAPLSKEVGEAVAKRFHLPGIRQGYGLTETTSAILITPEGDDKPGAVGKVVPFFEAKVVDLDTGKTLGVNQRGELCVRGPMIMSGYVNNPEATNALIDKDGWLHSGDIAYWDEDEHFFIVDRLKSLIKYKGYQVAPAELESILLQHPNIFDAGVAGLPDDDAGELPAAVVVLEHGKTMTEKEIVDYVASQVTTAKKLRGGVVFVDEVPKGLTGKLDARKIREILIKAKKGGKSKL
In short: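 Biochemical qHTS: compounds run as interplate titrations against purified firefly enzyme, with D-luciferin and ATP each at its KM concentration. Light output recorded by CCD imaging.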

[14] = qHTS RealTime-Glo MT Cell Viability Assay in HEK293 cells - 0 hour (AID 1224880); also: top concentration of the series differs between compounds; nearly all actives have a fitted effect of over 45% in size
In short: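 600 cells/well were plated with the nonlytic NanoLuc/prosubstrate reagent, pre-incubated 5 h, then given 23 nL of compound in DMSO. Incubation at 37 C for 40 h, with luminescence from viable-cell-reduced substrate read repeatedly from 0 h.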

[15] = qHTS assay to identify small molecule agonists of the sonic hedgehog signaling (Shh) pathway (AID 1259368; calls by dose curve;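 also: NIH/3T3-derived 3T3Gli1-Luc cells carrying a stable Gli1-driven firefly luciferase reporter; series mostly up to about 92 µM; nearly all actives have a fitted effect of over 15% in size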)
In short: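 NIH/3T3-derived 3T3Gli1-Luc cells with stably integrated Gli1-driven firefly luciferase, 2,000 cells/well, compounds added after 4 hr. Incubated 24 hr at 37C, 5% CO2; luminescence read after 30 min with luciferase reagent at room temperature.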

[16] = target: Thyrotropin-releasing hormone receptor (Homo sapiens) (UniProt P34981); experiment: qHTS assay to identify small molecule antagonists of the thyrotropin-releasing hormone receptor (TRHR) signaling pathway (AID 1346877; active = well fitted inhibition curve with a large enough effect in the repeat runs, not every such curve was filed as active; also: series mostly up to about 51 µM)
Sequence of Thyrotropin-releasing hormone receptor (Homo sapiens) (P34981 whole entry, looked up): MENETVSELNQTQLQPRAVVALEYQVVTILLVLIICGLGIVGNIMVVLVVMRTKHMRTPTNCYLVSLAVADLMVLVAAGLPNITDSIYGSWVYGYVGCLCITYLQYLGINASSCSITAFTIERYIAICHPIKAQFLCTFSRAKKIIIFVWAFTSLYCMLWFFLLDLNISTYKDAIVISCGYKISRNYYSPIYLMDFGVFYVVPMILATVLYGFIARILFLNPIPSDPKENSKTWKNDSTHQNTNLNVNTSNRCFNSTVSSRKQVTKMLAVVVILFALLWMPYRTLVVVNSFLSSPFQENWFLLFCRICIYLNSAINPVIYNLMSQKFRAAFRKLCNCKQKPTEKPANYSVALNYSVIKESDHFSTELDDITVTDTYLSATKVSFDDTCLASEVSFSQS
In short: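 TRHR-expressing HEK293 cells loaded with calcium dye for 2 h at 37 C; compounds pre-incubated 5 min at room temperature before TRH challenge at 1 nM final. Intracellular calcium fluorescence read kinetically for 3 min; 15 concentrations in triplicate.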

[17] = target: Thyrotropin-releasing hormone receptor (Homo sapiens) (UniProt P34981); experiment: qHTS assay to identify small molecule agonists of the thyrotropin-releasing hormone receptor (TRHR) signaling pathway (AID 1346891; calls by dose curve; also: series mostly up to about 58 µM)
In short: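 In 1536-format, 1500 TRHR-Hek293 cells per well grew 18 h, took up calcium dye for 2 h at 37 °C, received compound, and were read kinetically; 15-point titrations, triplicates.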

[18] = Caspase-3/7 induction in HepG2 cells by small molecules, qHTS assay (AID 1346978); also: nearly all actives have a fitted effect of over 15% in size
In short: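 Wild-type HepG2 cells, 2,000/well, settled 5 hr at 37 C and 5% CO2, then compound-treated for 17 hr; caspase-3/7 activity read by luminescent Caspase-Glo 3/7 after 30 min at room temperature.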

[19] = Caspase-3/7 induction in CHO-K1 cells by small molecules, qHTS assay (AID 1346980); also: nearly all actives have a fitted effect of over 15% in size
In short: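 Wild-type CHO-K1 cells exposed to compounds for 17hr at 37 C, 5% CO2. Caspase-3/7 activity then measured by Caspase-Glo 3/7 luminescence after 30min at room temperature.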

[20] = qHTS assay to test for compound auto fluorescence at 590 nm (red) in HEK293 cell free culture (AID 720683)
In short: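 Cell-free wells of DMEM with 10% FBS received compound, and intrinsic fluorescence was read at excitation/emission 540/590 nm. Values expressed as equivalence to Rose Bengal sodium.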

[21] = qHTS assay to test for compound auto fluorescence at 535 nm (green) in HepG2 cell free culture (AID 720686)
[22] = tested on: thyroid hormone receptor (rat, GH3 cells); experiment: qHTS assay to identify small molecule agonists of the thyroid receptor (TR) signaling pathway (AID 743066; calls by dose curve)
[23] = qHTS assay to identify small molecule antagonists of the sonic hedgehog signaling (Shh) pathway (AID 1259369; calls by dose curve; also: nearly all actives have a fitted effect of over 45% in size)
In short: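 NIH/3T3-derived Gli1-Luc reporter cells plated 4 h, dosed with compound, then stimulated with conditioned medium for 24 h at 37 C. Firefly luciferase luminescence read after 30 min with detection reagent at room temperature.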

[24] = qHTS assay to identify small molecule antagonists of the estrogen related receptor (ERR) signaling pathway (AID 1224819; also: nearly all actives have a fitted effect of over 50% in size; also: potency is read from the fitted curve at half-maximal effect)
In short: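 ERR reporter cell line (NTP) plated at 2,000 cells/well, settled 6 h at 37C/5% CO2, then exposed to LOPAC compounds for 18 h at 37C. One-Glo luciferase luminescence read after 30 min at room temperature.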

[25] = qHTS assay to identify small molecule agonists of the estrogen related receptor signaling pathway with the pleiotropic PPARgamma coactivator (PGC) (AID 1224823)
In short: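 Cell-based luciferase assay in the NTP-supplied PGC/ERR line, 2,000 cells/well; 18 h compound exposure at 37 C, luminescence after One-Glo.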

[26] = qHTS assay to identify small molecule agonists of the estrogen related receptor (ERR) signaling pathway (AID 1224820)
In short: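 Quantitative HTS of the LOPAC library used NTP ERR reporter cells treated 18 h at 37 C. Signal is luminescence after One-Glo addition and a 30 min room-temperature incubation.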

[27] = tested on: estrogen-related receptor alpha (ERRalpha) with PGC-1alpha coactivator, human; experiment: qHTS assay to identify small molecule antagonists of the estrogen related receptor signaling pathway with the pleiotropic PPARgamma coactivator (PGC) (AID 1224821; calls by dose curve; also: potency is read from the fitted curve at half-maximal effect; nearly all actives have a fitted effect of over 50% in size)
In short: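 Quantitative HTS for antagonism: PGC/ERR cells received compounds after 6 h attachment and were incubated 18 h at 37 C, with luminescence (One-Glo) as the endpoint.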

[28] = qHTS assay to identify small molecule antagonists of the estrogen related receptor signaling pathway with the pleiotropic PPARgamma coactivator (PGC) cell viability counter screen (AID 1224822;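 also: potency is read from the fitted curve at half-maximal effect; viability read after 17.5 h compound exposure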)
In short: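 PGC/ERR cells rested 6 h, then compound-treated 17.5 h at 37 C. CellTiter-Fluor added for 30 min at 37 C, viability measured by fluorescence intensity.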

Q: Which outcome [1] does the source give for `O=[N+]([O-])c1ccccc1Cl` here?
A: Its outcome is “inactive”.

Q: What about the Potency [2] of the same compound?
A: The Potency was “inactive”.

Q: And the Potency [3]?
A: The Potency was “inactive”.

Q: What about the outcome [4] of the same compound?
A: The outcome was “inactive”.

Q: And the Potency [5]?
A: The Potency was “inactive”.

Q: What about the Potency [6] of the same compound?
A: The Potency was “inactive”.

Q: What about the Potency [7] of the same compound?
A: Its Potency is “inactive”.

Q: And the outcome [8]?
A: The outcome was “inactive”.

Q: What about the Potency [9] of the same compound?
A: Its Potency is “inactive”.

Q: And the Potency [10]?
A: The Potency was “inactive”.

Q: And the Potency [11]?
A: Its Potency is “inactive”.

Q: What about the Potency (Aromatase (Homo sapiens)) of the same compound?
A: The Potency was “inactive”.

Q: What about the Potency [12] of the same compound?
A: Its Potency is “inactive”.

Q: And the Potency [13]?
A: Its Potency is “inactive”.

Q: What about the outcome [14] of the same compound?
A: The outcome was “inactive”.

Q: And the outcome [15]?
A: Its outcome is “inactive”.

Q: And the outcome [16]?
A: Its outcome is “inactive”.

Q: What about the outcome [17] of the same compound?
A: Its outcome is “inactive”.

Q: And the Potency [18]?
A: Its Potency is “inactive”.

Q: What about the outcome [19] of the same compound?
A: The outcome was “inactive”.

Q: With `Cc1ccc(O)cc1C` as the compound, how does the outcome [1] read?
A: The outcome was “inactive”.

Q: And the Potency [2]?
A: The Potency was “inactive”.

Q: And the Potency [3]?
A: The Potency was “inactive”.

Q: What about the outcome [4] of the same compound?
A: Its outcome is “inactive”.

Q: What about the Potency [5] of the same compound?
A: The Potency was “inactive”.

Q: What about the Potency [6] of the same compound?
A: The Potency was “inactive”.

Q: What about the Potency [7] of the same compound?
A: Its Potency is “inactive”.

Q: And the outcome [20]?
A: The outcome was “inactive”.

Q: What about the outcome [8] of the same compound?
A: Its outcome is “inactive”.

Q: What about the Potency [9] of the same compound?
A: Its Potency is “inactive”.

Q: What about the Potency [21] of the same compound?
A: Its Potency is “inactive”.

Q: What about the Potency [10] of the same compound?
A: Its Potency is “inactive”.

Q: And the Potency [22]?
A: Its Potency is “inactive”.

Q: And the Potency (Aromatase (Homo sapiens))?
A: Its Potency is “inactive”.

Q: And the Potency [13]?
A: The Potency was “inactive”.

Q: And the outcome [14]?
A: Its outcome is “inactive”.

Q: And the Potency [23]?
A: Its Potency is “inactive”.

Q: For `CCn1cnc2c(Nc3cccc(Cl)c3)nc(N[C@@H]3CCCC[C@@H]3N)nc21`, which Potency [24] is on record?
A: The Potency was “inactive”.

Q: What about the Potency [25] of the same compound?
A: Its Potency is “inactive”.

Q: For `CN1CC[C@@]2(C)c3cc(O)ccc3N(C)C12` (some centres undefined), which Potency [26] is on record?
A: Its Potency is “inactive”.

Q: What about the Potency [25] of the same compound?
A: The Potency was “inactive”.

Q: What does the source list for `Cc1c2ccncc2c(C)c2c1[nH]c1ccccc12`?
A: Potency [26]: inactive; Potency [25]: inactive

Q: Which results are given for `CC(C)(C)c1cc(C=C(C#N)C#N)cc(C(C)(C)C)c1O`?
A: Potency [24]: 0.276 µM (active); Potency [26]: inactive; Potency [27]: 0.181 µM (active); Potency [25]: inactive

Q: Which results are given for `O=S1(=O)N(CCN2CC=C(c3c[nH]c4cc(F)ccc34)CC2)c2cccc3c2N1CCC3`?
A: Potency [24]: 16.2 µM (active); Potency [26]: inactive; Potency [27]: 23.7 µM (active); Potency [25]: inactive

Q: Which results are given for `O=[N+]([O-])/C=C/c1ccc2c(c1)OCO2`?
A: Potency [26]: inactive; Potency [28]: 22 µM (active); Potency [25]: inactive
